CYP2C19 activ – cytochrome P450 2C19 (human) activation; P33261; recombinant CYP2C19, luciferin-H EGE luminescence; active compounds read high; 0 = fully inhibited enzyme, 1 = untreated enzyme; activation factor at 5 µM; 96,000 tested, under 10 active; AID 1025;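 active means activation factor of at least 2 at 5 µM in the primary screen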;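 further: 0 = wells with 2.5 mM tranylcypromine and 1 = vehicle-only wells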
CYP2C19 inhib – inhibitors of human CYP2C19; P33261; CYP2C19 Supersomes, luciferin-H EGE luminescence, 30 min; inhibition, % at 5 µM; hit rate 21% among 96,000; AID 778;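 active means CYP2C19 inhibition above a set limit at 5 µM in the primary screen, cut at about 50% in these data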;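 further: plate controls were negative control wells for no effect and 2.5 mM tranylcypromine positive control for full effect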
CYP2C9 act – CYP2C9 (human) activation. activation factor at 5 µM. P11712. hit rate 1.4% among 96,000. recombinant CYP2C9, luciferin-H conversion, luminescence; active compounds read high; factor 1 = untreated enzyme, 0 = blocked;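 active means activation factor of 2 or more for CYP2C9 at a 5 µM dose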;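 further: 0 = sulfaphenazole-blocked wells and 1 = vehicle-only wells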
CYP2C9 inhib – inhibitors of human CYP2C9; CYP2C9 Supersomes, luciferin-H conversion, luminescence; inhibition, % at 5 µM; hit rate 20% among 96,000;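 active means blocking of liver enzyme CYP2C9 beyond about 50% at 5 µM, limit read from the data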
Numbers without * were called inactive. Sampled rows, rich in hits. Any-hit rate of the full collection: about 31%.

SMILES	CYP2C19 activ	CYP2C19 inhib	CYP2C9 act	CYP2C9 inhib
O=C(NCC1CCCO1)c1cccc(Br)c1 (stereo not given)	1.1	-11.9	1.4	-41.8
Cc1[nH]c2ccccc2c1NC(=O)CN1CCN(Cc2ccc3c(c2)OCO3)CC1	0.7	26.9	0.9	12.3
CCCCN(CCCC)c1nc2ccccc2nc1NS(=O)(=O)c1ccc(NC(C)=O)cc1	0.5	48.3	0.4	64.2*
CCn1c(Sc2ccc(N)cc2Cl)nc2ccccc21	0.1	87.0*	2.3*	-126.9
Cc1nn(-c2nc(-c3ccco3)cc(C(F)(F)F)n2)c(C)c1Br	0.8	15.9	0.5	51.8*
Cc1cc2n(n1)C(c1cccs1)Nc1ccccc1-2 (stereo not given)	0.7	29.9	0.7	35.0
O=C(Nc1cc(Cl)ccc1O)C1CCCO1 (stereo not given)	0.8	22.5	1	-2.4
CC1(C(=O)NC2CCCCCC2)CCC(=O)N1Cc1ccc2c(c1)OCO2 (stereo not given)	0.9	9.3	1	-4.9
COC(c1ccccc1)c1c(-c2ccccc2)nn(C)c1Cl (stereo not given)	0.1	94.1*	0.3	70.8*
COc1ccc(Cl)cc1N1C(=O)C2CCCN2C1c1ccc(F)c(F)c1 (stereo not given)	0.5	45.2	1.5	-47.4
O=C(Nc1cc(C(F)(F)F)ccc1N1CCOCC1)C1Cc2ccccc2CN1C(=O)c1ccco1 (stereo not given)	0.1	89.5*	0	95.8*
CCOC(=O)CSc1ccc(S(=O)(=O)N(C)C2CCCCC2)cc1[N+](=O)[O-]	0.4	64.5*	0.1	88.2*
COc1ccc(S(=O)(=O)N2CCN(C3CCN(Cc4ccccc4)CC3)CC2)cc1	1	4.2	1	4.3
CC1CCN(C(=S)c2cn(Cc3ccc(F)cc3)c3ccccc23)CC1	0.6	37.5	0.8	20.1
COc1ccccc1N1CCN(C(=O)c2sc3nc(-c4ccccc4)cn3c2C)CC1	0.7	30.4	0.2	80.5*
Cc1cc(NC(=O)CCCC(=O)Nc2ccc(F)cc2)no1	0.5	46.5	0.6	37.0
COc1ccc(OC)c(N(CC(=O)N2CCc3ccccc3C2)S(C)(=O)=O)c1	0.8	23.8	1	4.3
CC1(C)Cc2c(sc3c4nnnn4c4nnnn4c23)CO1	0.9	6.7	0.9	7.1
CCOc1ccc(S(=O)(=O)Nc2ccccc2C(=O)NCC2CCCO2)cc1 (stereo not given)	0.3	71.3*	0.7	34.9
COc1cccc(NC(=O)CN(c2ccc(C)cc2)S(=O)(=O)c2c(C)nn(C)c2C)c1	0.3	69.1*	0.2	75.7*
COc1cccc(OCCCCCCN2CCOCC2)c1	0.5	53.7*	0.7	29.1
CCC(=O)N1CCc2cc(S(=O)(=O)NCCN3CCC(C)CC3)ccc21	0.9	14.1	1	-0.3
COc1cc(C)c(C)cc1S(=O)(=O)N1CCCCC1c1cccnc1 (stereo not given)	0.2	81.1*	0.8	23.8
Cc1ccc(-c2cc(-c3ccccc3Cl)[nH]n2)c(O)c1	0.8	21.6	0.8	22.0
CC1CC(C)CN(C(=O)c2ccccc2Nc2ccc(SC(F)F)cc2)C1 (stereo not given)	0.2	80.6*	0.2	76.3*
SMILES	CYP2C19 activ	CYP2C19 inhib	CYP2C9 act	CYP2C9 inhib
C=CCOC(=O)C(C#N)c1nc2ccccc2nc1N1CCCC1 (stereo not given)	0.7	28.7	0.7	33.9
COc1ccccc1NC(=O)C(=O)Nc1ccccn1	0.8	18.0	2.3*	-133.0
O=C(CSCC(=O)N1CCN(c2ccccc2)CC1)Nc1nc(-c2ccc(Cl)s2)cs1	1	-2.0	0.4	61.0*
CC(C)OCCCNC(=O)CCSc1ccc(Cl)cc1	0.4	62.7*	0.2	78.2*
CCC1C2CN(C(C)=O)CC=C2C(C#N)=C(N)C1(C#N)C#N (stereo not given)	1	3.5	1	-1.4
Cc1cc(NC(=O)CSc2nnc3c4c(C)c(C)sc4ncn23)no1	0.6	36.0	0.4	56.3*
Cc1cccc(-n2cnc(C(=O)N/N=C/c3ccccc3)c2)n1	1	-3.1	0.9	9.2
COc1cccc(NC(=O)c2nnn(CCc3ccccc3)c2N)c1	0.3	73.2*	0.1	91.8*
COc1ccc(-c2coc3cc(OC)cc(O)c3c2=O)cc1	1	4.3	1.1	-10.0
Cc1cc(=O)oc(C)c1C(=O)NCCCN1CCN(c2ccccc2F)CC1	0.9	8.4	0.4	63.6*
CS(=O)(=O)N(CCc1ccccc1)CC(=O)NCc1cccnc1	0.1	93.4*	0.6	36.0
CCC(=O)OCc1c(C(F)(F)F)nn(C)c1Sc1ccc(Cl)cc1	0.2	75.2*	0.4	60.4*
CC(=O)N(c1ccc(Cl)cc1)c1c[nH]c2ccccc12	0.1	91.8*	0.3	69.6*
O=C(Oc1cccc2cccnc12)c1ccc(Br)o1	1.1	-5.7	1	-4.3
COC(=O)c1c(-c2ccc3ccccc3c2)csc1NC(=O)Cc1ccc(OC)c(OC)c1	0.5	48.1	0.2	79.7*
O=c1cc(CN2CCN(C/C=C/c3ccccc3)CC2)c2cc(O)ccc2o1	0.8	17.6	0.7	34.8

Compound activity: PubChem, Sanford-Burnham Center for Chemical Genomics
